Test results as given in publication PMC5540273 (PLoS ONE, 2017).

Columns and labels:
Settings in all cases: concentration: 1 μM, replicates: in singlicate; n = 1
[1] = system: INSR
[2] = system: IRAK1
[3] = system: IRAK3
[4] = system: IRAK4
[5] = system: ITK
[6] = system: JAK1(JH1domain-catalytic)
[7] = system: JAK1(JH2domain-pseudokinase)
[8] = system: JAK2(JH1domain-catalytic)
[9] = system: JAK3(JH1domain-catalytic)
[10] = system: T1, JNK1
T1 construct: gene MAPK8

[11] = system: T2, JNK2
T2 construct: gene MAPK9

[12] = system: T3, JNK3
T3 construct: gene MAPK10

[13] = system: KIT-autoinhibited
[14] = system: KIT
[15] = system: LATS1
[16] = system: LATS2
[17] = system: LCK
[18] = system: LIMK1
[19] = system: LIMK2
[20] = system: T4, LKB1
T4 construct: gene STK11
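Also: KINOMEscan kinase panel screen.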

| Compound | %Inh [1] [%] | %Inh [2] [%] | %Inh [3] [%] | %Inh [4] [%] | %Inh [5] [%] | %Inh [6] [%] | %Inh [7] [%] | %Inh [8] [%] | %Inh [9] [%] | %Inh [10] [%] | %Inh [11] [%] | %Inh [12] [%] | %Inh [13] [%] | %Inh [14] [%] | %Inh [15] [%] | %Inh [16] [%] | %Inh [17] [%] | %Inh [18] [%] | %Inh [19] [%] | %Inh [20] [%] |
| --- | --- | --- | --- | --- | --- | --- | --- | --- | --- | --- | --- | --- | --- | --- | --- | --- | --- | --- | --- | --- |
| FC(F)(F)c1ccc(-c2ncn(CCCN3CCOCC3)c2-c2ccncc2)cc1 [SB-217780] | 0 | 0 | 10 | 0 | 9 | 0 | 0 | 27 | 0 | 55 | 53 | 55 | 0 | 20 | 0 | 27 | 0 | 0 | 0 | 23 |
| Nc1ncnc2c1ncn2-c1cccc(F)c1 [SKF-97560] | 9 | 33 | 0 | 30 | 6 | 10 | 12 | 39 | 55 | 38 | 18 | 36 | 25 | 39 | 0 | 42 | 20 | 20 | 22 | 4 |
| COC(=O)c1c(-c2ccccc2)c2cc(Br)ccc2c(=O)n1Cc1ccc(NC(=O)CCC(=O)O)cc1 | 8 | 8 | 25 | 16 | 12 | 5 | 0 | 0 | 0 | 99 | 99.1 | 99.3 | 1 | 38 | 27 | 17 | 0 | 0 | 0 | 6 |
| COC(=O)c1c(-c2ccccc2)c2cc(C)ccc2c(=O)n1Cc1ccccc1 | 1 | 21 | 0 | 20 | 1 | 0 | 0 | 0 | 0 | 44 | 32 | 48 | 0 | 75 | 0 | 0 | 0 | 5 | 0 | 0 |
| COc1cc2nccc(Nc3cccc(Oc4ccccc4)c3)c2cc1OC.Cl [GW284543] | 4 | 0 | 2 | 0 | 13 | 0 | 1 | 0 | 0 | 1 | 31 | 0 | 0 | 15 | 10 | 0 | 51 | 0 | 0 | 0 |
| Cc1nnc(-c2ccc3ncn(-c4ccc(S(C)=O)cc4)c3c2)o1 (centres unmarked) | 0 | 0 | 0 | 0 | 15 | 33 | 28 | 0 | 0 | 6 | 0 | 0 | 0 | 29 | 43 | 8 | 10 | 19 | 6 | 9 |
| O=C(NCc1cccs1)c1cc(C(=O)c2c(Cl)cccc2Cl)c[nH]1 [GW823670] | 0 | 0 | 26 | 0 | 1 | 1 | 5 | 0 | 0 | 0 | 0 | 0 | 4 | 0 | 0 | 0 | 0 | 6 | 0 | 49 |
| COc1cc(Nc2ccnc3ccc(C(F)(F)F)cc23)cc(OC)c1OC [GW577382] | 10 | 22 | 6 | 2 | 9 | 8 | 0 | 9 | 100 | 39 | 48 | 29 | 0 | 19 | 0 | 0 | 68 | 18 | 0 | 0 |
| CCS(=O)(=O)c1ccc(OC)c(Nc2ncc(-c3ccc(F)cc3)o2)c1.Cl [GW591947] | 0 | 0 | 0 | 3 | 0 | 11 | 0 | 8 | 0 | 2 | 21 | 0 | 0 | 17 | 0 | 0 | 13 | 0 | 0 | 0 |
| CN(C)c1cc(-c2ccc3c(N)n[nH]c3c2)nc(N)n1 [GSK2219329] | 0 | 0 | 0 | 0 | 6 | 6 | 7 | 0 | 0 | 0 | 11 | 4 | 81 | 7 | 0 | 2 | 17 | 0 | 14 | 0 |
| COc1cc2ncn(-c3cc(OCc4ccc(S(C)(=O)=O)cc4)c(C(N)=O)s3)c2cc1OC [GW869979] | 13 | 26 | 4 | 21 | 16 | 2 | 11 | 18 | 30 | 36 | 18 | 18 | 21 | 0 | 0 | 39 | 12 | 11 | 16 | 25 |
| Cl.NS(=O)(=O)c1cccc(Nc2cc(-c3ccc(F)cc3)n[nH]2)c1 [GW824645] | 5 | 0 | 0 | 0 | 0 | 0 | 23 | 48 | 0 | 8 | 1 | 0 | 35 | 90 | 0 | 0 | 0 | 0 | 0 | 25 |
| COc1ccc(-c2coc3ccc(-c4nnc(SCc5cccc(C#N)c5)o4)cc23)cc1 | 20 | 0 | 0 | 0 | 0 | 22 | 36 | 12 | 0 | 22 | 17 | 14 | 1 | 21 | 29 | 11 | 11 | 26 | 0 | 0 |
| C[C@@H]1CC[C@H](C(=O)NC2CCCCC2)CN1c1cc(-c2ccc3c(N)n[nH]c3c2)nc(N)n1 [GSK2291363] | 10 | 34 | 0 | 28 | 22 | 7 | 11 | 9 | 0 | 34 | 30 | 10 | 10 | 27 | 0 | 72 | 24 | 0 | 11 | 23 |
| CN1C(=O)C(Nc2cc(Cl)c(O)c(Cl)c2)=C(c2ccc(Cl)cc2)C1=O [SB-404321] | 0 | 0 | 0 | 0 | 0 | 13 | 0 | 0 | 0 | 24 | 19 | 15 | 26 | 0 | 0 | 0 | 0 | 0 | 0 | 32 |
| Cl.c1ccc(Cn2cnc3cc(Nc4ncnc5ccccc45)ccc32)cc1 [GW272142] | 0 | 26 | 0 | 15 | 7 | 4 | 0 | 0 | 0 | 13 | 7 | 0 | 4 | 0 | 0 | 0 | 25 | 0 | 4 | 0 |
| CCS(=O)c1ccc(-c2coc3ccc(-c4nnc(C)o4)cc23)cc1 (centres unmarked) | 1 | 6 | 0 | 9 | 0 | 1 | 20 | 23 | 0 | 22 | 24 | 18 | 0 | 5 | 18 | 0 | 5 | 0 | 0 | 29 |
| Nc1n[nH]c2ncc(-c3ccccc3)cc12 [SB-517081] | 18 | 49 | 3 | 22 | 19 | 4 | 34 | 55 | 0 | 38 | 14 | 5 | 13 | 83 | 0 | 0 | 7 | 0 | 9 | 0 |
| Cc1nn2c(=O)cc(N3CCOCC3)nc2n1Cc1cccc(Cl)c1Cl [GSK2342769] | 0 | 75 | 16 | 16 | 14 | 10 | 0 | 6 | 0 | 10 | 15 | 5 | 0 | 10 | 0 | 0 | 5 | 0 | 0 | 0 |
